Experimental data taken from PubChem BioAssay (NCATS).
Several values for one entry are separate records, joined by “and”; a condition that tells them apart may be missing. Equal entries are not always repeated. Records with an inconclusive call do not appear. Activity calls are given as the source filed them. Calls come from the whole dose curve; as a rule, active = well fitted cell-killing curve with a large enough effect; inconclusive = small, poorly fitted or top-dose-only effect, or effect the other way; inactive = no such curve, though single readings can be large or run the other way.

Test: Cell Viability qHTS for small molecule stabilizers of the endoplasmic reticulum resident proteome (AID 1508629);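 note: compound exposure about 46 h in total before the viability read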
Conditions: cell viability counter-screen, 100 nM thapsigargin for final 4 h
Text: Assay Provider: Brandon K. Harvey Ph.D.
National Institute on Drug Abuse, National Institutes of Health, Baltimore, MD
Endoplasmic reticulum (ER) dysregulation is associated with human pathologies including neurodegenerative, cardiovascular, muscular, and diabetic conditions. Maintenance of ER calcium is critical for functions of the ER and its depletion can lead to loss of ER resident proteins, in a process termed exodosis. Therapeutic compounds capable of attenuating the redistribution of ER proteins under pathological conditions may slow or stop disease progression. To identify such compounds, we performed a quantitative high-throughput screen (qHTS) using the SERCaMP assay, which monitors secretion of ER resident proteins triggered by calcium depletion.
SERCaMP was initially developed as a reporter of ER calcium homeostasis using a Gaussia luciferase with a modified signal peptide and carboxy-terminus (GLuc-SERCaMP), modifications that confer secretion of the reporter in response to ER calcium depletion (Henderson et al., 2014). The assay was used to screen 9,501 compounds, including a collection of drugs approved by the FDA (US), EMA (EU), NHI (Japan), and HC (Canada) regulatory agencies (Huang et al., 2011). Since the SERCaMP reporter reflects the exodosis phenomenon (Trychta et al., 2018a), compounds identified in the screen have the potential to prevent exodosis by different mechanisms such as stabilizing ER calcium or augmenting ERS retrieval.
1. Henderson, M.J., Wires, E.S., Trychta, K.A., Richie, C.T., and Harvey, B.K. (2014). SERCaMP: a carboxy-terminal protein modification that enables monitoring of ER calcium homeostasis. Mol Biol Cell 25, 2828-2839.
2. Huang, R., Southall, N., Wang, Y., Yasgar, A., Shinn, P., Jadhav, A., Nguyen, D.T., and Austin, C.P. (2011). The NCGC pharmaceutical collection: a comprehensive resource of clinically approved drugs enabling repurposing and chemical genomics. Sci Transl Med 3, 80ps16.
3. Trychta, K.A., Back, S., Henderson, M.J., and Harvey, B.K. (2018a). KDEL Receptors Are Differentially Regulated to Maintain the ER Proteome under Calcium Deficiency. Cell Rep 25, 1829-1840 e1826.
SEQUENCE No. (1, 2, 3, etc.); […] (e.g., Cells, Incubation, Reagent, etc.); VALUE and DESCRIPTION.
1; Reagent; 5 uL; 1000 SH-SY5Y cells per wells
3; Compound; 23 nL; Control inhibitor / compound library
5; Reagent; 100 nM; Thapsigargin
7; Reagent; 5 uL; CellTiter-Glo (Promega)
8; Time; 10 min; room temperature
9; Detection; Luminescence; ViewLux imaging system
NOTES (numbers refer to sequence above)
1; SH-SY5Y human neuroblastoma cells stably expressing GLuc-SERCaMP (SH-SY5Y-GLuc-ASARTDL) cells were seeded in 1,536 well white tissue culture treated plates (Corning, Cat# 7464) in DMEM-high glucose-sodium pyruvate (ThermoFisher Scientific, Cat #10569) supplemented with 10% bovine growth serum (Hyclone), 10 U/ml penicillin (Gibco), 10 ug/ml streptomycin (Gibco), and 20 mM HEPES.
2; Assay plates were incubated for 5 hr at 37C in a humidified incubator containing 5% CO2.
3; qHTS libraries (23 nl, final concentrations of 1.53 uM, 7.67 uM, 38.3 uM) or controls (neutral control: DMSO, positive control: dantrolene) were added using a Kalypsis pin-tool Robotic System equipped with 1536 pinheads.
4; Cells were then incubated for 42 hours at 37C, 5% CO2.
5; Thapsigargin was added at 100 nM to deplete ER calcium stores.
6; Cells were incubated for 4 hr (37C, 5% CO2).
7; Cell viability was measured using the CellTiter-Glo Luminescent Cell Viability Assay (Promega). Briefly, an equal volume of reagent was added to each well. Plates were rotated for 2 min.
8; Assay plates were incubated for 10 min at room temperature.
9; Luminescence was measured using a ViewLux CCD imaging system (Perkin Elmer) equipped with clear filters.
% is set by controls: 0 for no effect and ±100 for the full control effect; potency is the fitted concentration of half-maximal effect.

Question: With CN1C2CCC1CC(OC(=O)C(CO)c1ccccc1)C2 (centres undefined) as the molecule, how does the max response read?
Answer: The max response was -15.7% (inactive) and 13.4% (inactive).

Question: With CN1CCC(=C2c3ccccc3CC(=O)c3sccc32)CC1 as the molecule, how does the max response read?
Answer: The max response was 19.1% (inactive).

Question: With Clc1ccc2c(c1)C(N1CCNCC1)=Nc1ccccc1O2 as the molecule, how does the max response read?
Answer: Its max response is -4.18% (inactive).

Question: With CCCCc1oc2ccccc2c1C(=O)c1cc(I)c(OCCN(CC)CC)c(I)c1 as the molecule, how does the max response read?
Answer: Its max response is 10.4% (inactive).

Question: For NC12CC3CC(CC(C3)C1)C2, which max response is on record?
Answer: Its max response is 12.2% (inactive) and 7.67% (inactive).

Question: For CC(CCc1ccc(O)cc1)NCCc1ccc(O)c(O)c1 (centres undefined), which max response is on record?
Answer: The max response was 27% (inactive).

Question: With Cn1c(=O)c2c(ncn2C)n(C)c1=O as the molecule, how does the max response read?
Answer: Its max response is 8.95% (inactive) [middle of 5 runs].

Question: For COc1ccccc1OCCNCC(O)COc1cccc2[nH]c3ccccc3c12 (centres undefined), which Potency is on record?
Answer: Its Potency is 25.1 µM (active).

Question: Which Potency does the source give for O=C(Nc1ccc([N+](=O)[O-])cc1Cl)c1cc(Cl)ccc1O here?
Answer: The Potency was 5.01 µM (active).

Question: For C[C@@H]1CC(=O)NN=C1c1ccc(NN=C(C#N)C#N)cc1, which max response is on record?
Answer: Its max response is -18.7% (inactive).

Question: With CN(C)CCCN1c2ccccc2CCc2ccc(Cl)cc21 as the molecule, how does the max response read?
Answer: The max response was -4.23% (inactive).

Question: Which max response does the source give for CC12CC3CC(C)(C1)CC(N)(C3)C2 here?
Answer: The max response was 23.1% (inactive).

Question: For COc1ccc(CCN(C)CCCC(C#N)(c2ccc(OC)c(OC)c2)C(C)C)cc1OC (centres undefined), which max response is on record?
Answer: The max response was -5.84% (inactive).

Question: For O=c1c(O)c(-c2ccc(O)c(O)c2)oc2cc(O)cc(O)c12, which max response is on record?
Answer: Its max response is -19.3% (inactive) and 6.63% (inactive) and -20.3% (inactive).
